Results on 31 targets are retold here after the supplement of paper PMC12819154, “High-throughput peptide-centric local stability assay extends protein–ligand identification to membrane proteins, tissues and bacteria” (Nature Structural & Molecular Biology, 2025).

Sequence of UniProt Q6PGL7 (Q6PGL7 whole entry): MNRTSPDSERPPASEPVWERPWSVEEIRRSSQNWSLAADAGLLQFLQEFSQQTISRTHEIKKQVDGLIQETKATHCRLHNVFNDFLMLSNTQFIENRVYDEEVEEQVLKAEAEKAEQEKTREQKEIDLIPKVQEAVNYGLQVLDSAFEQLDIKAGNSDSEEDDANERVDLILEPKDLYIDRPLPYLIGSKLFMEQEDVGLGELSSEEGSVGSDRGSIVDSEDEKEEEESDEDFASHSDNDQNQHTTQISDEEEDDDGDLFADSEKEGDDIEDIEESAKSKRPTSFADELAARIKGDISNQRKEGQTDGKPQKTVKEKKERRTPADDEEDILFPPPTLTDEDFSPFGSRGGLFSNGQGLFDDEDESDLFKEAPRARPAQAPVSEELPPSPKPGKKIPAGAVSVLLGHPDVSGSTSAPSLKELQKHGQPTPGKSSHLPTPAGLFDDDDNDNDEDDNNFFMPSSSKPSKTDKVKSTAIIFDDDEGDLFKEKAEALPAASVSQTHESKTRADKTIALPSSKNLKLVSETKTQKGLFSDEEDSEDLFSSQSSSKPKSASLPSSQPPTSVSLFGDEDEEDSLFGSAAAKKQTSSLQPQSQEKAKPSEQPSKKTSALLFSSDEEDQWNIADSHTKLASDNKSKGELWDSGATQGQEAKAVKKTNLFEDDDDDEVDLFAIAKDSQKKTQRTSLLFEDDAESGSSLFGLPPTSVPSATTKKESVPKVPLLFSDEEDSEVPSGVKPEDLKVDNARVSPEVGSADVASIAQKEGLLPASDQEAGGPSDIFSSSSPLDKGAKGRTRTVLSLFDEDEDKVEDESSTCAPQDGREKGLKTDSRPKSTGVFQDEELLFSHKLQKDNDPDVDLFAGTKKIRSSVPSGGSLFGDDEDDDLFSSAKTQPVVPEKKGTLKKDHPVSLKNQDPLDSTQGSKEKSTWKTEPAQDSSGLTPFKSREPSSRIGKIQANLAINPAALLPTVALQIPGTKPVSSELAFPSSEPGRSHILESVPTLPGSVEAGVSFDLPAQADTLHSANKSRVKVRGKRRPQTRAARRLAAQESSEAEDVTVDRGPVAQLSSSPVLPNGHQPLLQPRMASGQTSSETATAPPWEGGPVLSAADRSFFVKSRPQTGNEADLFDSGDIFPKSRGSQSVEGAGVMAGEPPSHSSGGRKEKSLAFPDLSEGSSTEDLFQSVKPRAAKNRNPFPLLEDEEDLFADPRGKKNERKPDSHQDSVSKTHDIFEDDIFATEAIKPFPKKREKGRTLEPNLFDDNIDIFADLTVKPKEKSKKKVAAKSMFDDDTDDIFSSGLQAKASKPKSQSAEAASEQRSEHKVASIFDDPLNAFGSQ
Sequence of UniProt Q6P4S6 (Q6P4S6 whole entry): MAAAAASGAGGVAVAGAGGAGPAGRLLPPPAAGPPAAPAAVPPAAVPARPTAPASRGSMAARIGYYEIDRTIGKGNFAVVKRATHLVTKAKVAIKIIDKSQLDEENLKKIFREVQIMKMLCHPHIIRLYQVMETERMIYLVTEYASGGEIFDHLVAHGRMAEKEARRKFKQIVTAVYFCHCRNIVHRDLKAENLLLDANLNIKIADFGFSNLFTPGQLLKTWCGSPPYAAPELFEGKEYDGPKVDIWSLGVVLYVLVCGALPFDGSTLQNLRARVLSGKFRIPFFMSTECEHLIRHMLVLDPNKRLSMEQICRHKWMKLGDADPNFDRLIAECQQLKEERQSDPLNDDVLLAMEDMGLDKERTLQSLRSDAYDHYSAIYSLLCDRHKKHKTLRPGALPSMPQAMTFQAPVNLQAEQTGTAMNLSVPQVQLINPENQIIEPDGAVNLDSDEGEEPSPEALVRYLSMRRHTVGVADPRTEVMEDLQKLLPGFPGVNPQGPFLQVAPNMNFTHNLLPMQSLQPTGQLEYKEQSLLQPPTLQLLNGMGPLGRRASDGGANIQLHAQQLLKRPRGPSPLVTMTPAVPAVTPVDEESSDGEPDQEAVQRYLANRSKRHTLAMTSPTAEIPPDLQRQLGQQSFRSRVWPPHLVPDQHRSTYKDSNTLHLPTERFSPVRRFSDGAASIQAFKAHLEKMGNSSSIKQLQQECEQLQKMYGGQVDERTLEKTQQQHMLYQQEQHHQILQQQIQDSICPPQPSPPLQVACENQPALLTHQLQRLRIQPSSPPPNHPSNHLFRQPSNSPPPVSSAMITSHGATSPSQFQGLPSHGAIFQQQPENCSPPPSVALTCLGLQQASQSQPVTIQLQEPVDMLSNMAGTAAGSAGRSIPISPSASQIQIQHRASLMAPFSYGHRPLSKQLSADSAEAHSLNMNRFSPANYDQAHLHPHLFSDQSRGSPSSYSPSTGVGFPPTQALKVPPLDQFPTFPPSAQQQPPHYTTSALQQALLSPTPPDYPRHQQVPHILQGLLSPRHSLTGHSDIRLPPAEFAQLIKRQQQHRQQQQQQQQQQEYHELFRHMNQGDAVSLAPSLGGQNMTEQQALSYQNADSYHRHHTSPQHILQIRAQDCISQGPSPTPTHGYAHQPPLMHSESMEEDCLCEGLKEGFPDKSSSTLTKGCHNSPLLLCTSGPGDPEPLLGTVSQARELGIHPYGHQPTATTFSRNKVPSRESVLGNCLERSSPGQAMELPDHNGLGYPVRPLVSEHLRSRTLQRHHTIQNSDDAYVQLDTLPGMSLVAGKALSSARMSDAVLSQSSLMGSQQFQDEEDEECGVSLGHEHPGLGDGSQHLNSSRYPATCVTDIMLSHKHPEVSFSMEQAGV
Sequence of UniProt P51881 (P51881 whole entry): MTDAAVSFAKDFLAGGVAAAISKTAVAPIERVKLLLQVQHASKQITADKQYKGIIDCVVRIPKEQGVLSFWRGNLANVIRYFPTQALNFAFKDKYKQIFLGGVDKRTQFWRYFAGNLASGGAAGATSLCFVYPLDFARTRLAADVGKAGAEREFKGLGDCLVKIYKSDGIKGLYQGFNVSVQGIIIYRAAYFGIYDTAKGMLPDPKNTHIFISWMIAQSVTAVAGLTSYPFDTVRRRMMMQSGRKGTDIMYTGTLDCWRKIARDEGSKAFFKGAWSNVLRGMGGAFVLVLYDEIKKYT
Sequence of UniProt Q07417 (Q07417 whole entry): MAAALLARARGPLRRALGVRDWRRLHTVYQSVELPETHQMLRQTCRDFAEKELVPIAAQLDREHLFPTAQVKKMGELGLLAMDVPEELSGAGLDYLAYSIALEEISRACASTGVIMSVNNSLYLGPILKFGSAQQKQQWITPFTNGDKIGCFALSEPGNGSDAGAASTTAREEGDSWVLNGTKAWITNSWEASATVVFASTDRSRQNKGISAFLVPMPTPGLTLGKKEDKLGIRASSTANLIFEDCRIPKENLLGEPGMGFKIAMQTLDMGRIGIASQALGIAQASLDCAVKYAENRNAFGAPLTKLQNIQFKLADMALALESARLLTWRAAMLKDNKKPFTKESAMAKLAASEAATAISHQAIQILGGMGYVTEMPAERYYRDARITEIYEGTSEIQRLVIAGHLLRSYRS
Sequence of UniProt Q9R117 (Q9R117 whole entry): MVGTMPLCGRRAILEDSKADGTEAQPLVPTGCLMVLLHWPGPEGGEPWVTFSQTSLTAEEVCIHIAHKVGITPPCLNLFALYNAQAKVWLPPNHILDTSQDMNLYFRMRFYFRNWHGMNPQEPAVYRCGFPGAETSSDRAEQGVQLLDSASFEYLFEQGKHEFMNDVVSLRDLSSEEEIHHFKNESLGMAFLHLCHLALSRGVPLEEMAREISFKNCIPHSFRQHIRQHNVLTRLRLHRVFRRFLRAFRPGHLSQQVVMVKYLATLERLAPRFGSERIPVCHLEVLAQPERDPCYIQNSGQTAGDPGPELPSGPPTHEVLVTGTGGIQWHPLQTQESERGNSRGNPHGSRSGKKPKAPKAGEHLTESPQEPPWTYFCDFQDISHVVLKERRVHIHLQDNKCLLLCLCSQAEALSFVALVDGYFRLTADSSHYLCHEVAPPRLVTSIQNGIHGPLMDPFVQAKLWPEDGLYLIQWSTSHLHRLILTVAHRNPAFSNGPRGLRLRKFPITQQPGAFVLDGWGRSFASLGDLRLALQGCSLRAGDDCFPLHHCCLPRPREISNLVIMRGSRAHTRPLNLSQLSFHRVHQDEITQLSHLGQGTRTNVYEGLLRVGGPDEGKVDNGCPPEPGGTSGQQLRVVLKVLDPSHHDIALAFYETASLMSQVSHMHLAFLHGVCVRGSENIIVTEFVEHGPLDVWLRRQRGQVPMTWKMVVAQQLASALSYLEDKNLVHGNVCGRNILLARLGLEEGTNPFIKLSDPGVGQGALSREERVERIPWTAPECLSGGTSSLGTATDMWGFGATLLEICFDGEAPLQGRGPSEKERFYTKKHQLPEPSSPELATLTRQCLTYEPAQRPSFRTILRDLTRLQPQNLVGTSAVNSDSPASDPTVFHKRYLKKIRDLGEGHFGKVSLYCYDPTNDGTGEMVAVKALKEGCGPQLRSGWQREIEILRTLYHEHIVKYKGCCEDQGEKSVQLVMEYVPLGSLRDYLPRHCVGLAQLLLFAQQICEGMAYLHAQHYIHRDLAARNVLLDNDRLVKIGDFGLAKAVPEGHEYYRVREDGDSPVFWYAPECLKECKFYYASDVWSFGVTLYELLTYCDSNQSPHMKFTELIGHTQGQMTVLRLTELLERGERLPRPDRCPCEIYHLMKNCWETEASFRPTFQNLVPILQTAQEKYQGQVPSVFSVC
Sequence of UniProt Q9ET43 (Q9ET43 whole entry): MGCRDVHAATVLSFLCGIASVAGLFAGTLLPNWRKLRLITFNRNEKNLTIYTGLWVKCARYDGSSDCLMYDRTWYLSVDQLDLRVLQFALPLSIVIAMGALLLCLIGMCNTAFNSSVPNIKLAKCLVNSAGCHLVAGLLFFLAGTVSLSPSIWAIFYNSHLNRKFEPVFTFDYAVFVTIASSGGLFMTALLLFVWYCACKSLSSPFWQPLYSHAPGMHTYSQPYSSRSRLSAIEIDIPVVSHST
Sequence of UniProt Q9CYZ2 (Q9CYZ2 whole entry): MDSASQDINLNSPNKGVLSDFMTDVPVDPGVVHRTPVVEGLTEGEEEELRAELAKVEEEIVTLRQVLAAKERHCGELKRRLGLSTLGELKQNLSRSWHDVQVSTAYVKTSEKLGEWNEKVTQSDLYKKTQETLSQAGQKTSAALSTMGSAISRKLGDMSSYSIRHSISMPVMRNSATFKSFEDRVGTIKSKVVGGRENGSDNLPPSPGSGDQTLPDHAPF

Compound in the assay: CN[C@@H]1C[C@H]2O[C@@](C)([C@@H]1OC)n1c3ccccc3c3c4c(c5c6ccccc6n2c5c31)C(=O)NC4 [staurosporine]
As to the kind of experiment: log2 fold change of tryptic peptide abundance, ligand vs vehicle (limited proteolysis) (log2 ratio); higher = more trypsin-susceptible (destabilized). The note with it: ligand concentration: 20 uM; sample: mouse liver crude lysate; replicate design: treated separately.
Regarding “UniProt Q91V04 (peptide sequence: EHSAFQAPPVKR, peptide start residue: 325)”, the log2 fold change is 3.7. As for “UniProt P70424 (peptide sequence: VLGSGAFGTVYK, peptide start residue: 719)”, the figure is -1.19. As for “UniProt O35492 (peptide sequence: MLEFDPAQR, peptide start residue: 600)”, the figure is -1.13; as for “UniProt Q9R117 (peptide sequence: NVLLDNDR, peptide start residue: 1025)”, -1.42.

With “UniProt Q6P4S6 (peptide sequence: LIAECQQLKEER, peptide start residue: 329)”, the log2 fold change was -1.43. The value for “UniProt Q9D8V0 (peptide sequence: SSSDMPETITSR, peptide start residue: 62)” was -1.22; that for “UniProt Q9CYZ2 (peptide sequence: LGEWNEK, peptide start residue: 113)” was 0.397. Take “UniProt Q8R0Y8 (peptide sequence: MQTAGVTGHQHGSILSTLR, peptide start residue: 254)”: the log2 fold change turned out to be 0.401. The value for “UniProt O70579 (peptide sequence: NVLSLLHQR, peptide start residue: 249)” was 0.904; that for “UniProt Q62073 (peptide sequence: VNHPNIVK, peptide start residue: 84)” was -1.73; that for “UniProt Q8C0K5 (peptide sequence: GEHTYSGIIHAFK, peptide start residue: 164)” was 0.837.

Take “UniProt Q61335 (peptide sequence: QAESASEAAK, peptide start residue: 139)”: the log2 fold change turned out to be 0.352. For “UniProt P70236 (peptide sequence: ADDLEPIVELGR, peptide start residue: 50)”, the log2 fold change was -2.01.

With “UniProt P20444 (peptide sequence: LGCGPEGER, peptide start residue: 581)”, the log2 fold change was -2.63.

As to “UniProt A6X919 (peptide sequence: AGTAAPAPDGLAGR, peptide start residue: 60)”, the log2 fold change was found to be 0.335.

“UniProt Q07417 (peptide sequence: GISAFLVPMPTPGLTLGKKEDK, peptide start residue: 209)”: the log2 fold change came out at 0.268. On to “UniProt Q99J56 (peptide sequence: GGVSGFGVPPASMR, peptide start residue: 215)”, for which the log2 fold change came to 0.327.

With “UniProt Q9DBN5 (peptide sequence: NEKDLEEIPSNVR, peptide start residue: 804)”, the log2 fold change is -1.06. The value for “UniProt Q8C050 (peptide sequence: VLGTGAYGK, peptide start residue: 53)” was -1.37. The value for “UniProt P52332 (peptide sequence: NVLVESEHQVK, peptide start residue: 1007)” was -2.98; that for “UniProt Q9CYH2 (peptide sequence: LGVWYNSFR, peptide start residue: 145)” was -2.12. “UniProt Q9Z2B9 (peptide sequence: KIPAPFRPQIR, peptide start residue: 313)”: the log2 fold change is -1.34. As for “UniProt O88455 (peptide sequence: LLVSGFWGVAR, peptide start residue: 390)”, the figure is 0.757. On to “UniProt P51881 (peptide sequence: KGTDIMYTGTLDCWRK, peptide start residue: 245)”, for which the log2 fold change came out at 0.454. The value for “UniProt Q6PGL7 (peptide sequence: RPTSFADELAAR, peptide start residue: 281)” was -0.483; that for “UniProt Q61083 (peptide sequence: LLGQGAFGR, peptide start residue: 361)” was -1.9. “UniProt Q9ET43 (peptide sequence: SRLSAIEIDIPVVSHST, peptide start residue: 228)”: the log2 fold change is -0.532. On to “UniProt Q9CRD0 (peptide sequence: FKKLENSPLGEALR, peptide start residue: 102)”, for which the log2 fold change turned out to be 0.663. Regarding “UniProt P14576 (peptide sequence: SAIDLEEMASGLNKRK, peptide start residue: 58)”, the log2 fold change amounted to 0.95. The value for “UniProt Q3UYH7 (peptide sequence: SLLEGLLQR, peptide start residue: 423)” was -0.733; that for “UniProt Q9JI11 (peptide sequence: ATATQLLQHPFVK, peptide start residue: 270)” was -3.07.
